According to PubChem BioAssay AID1159580 (chemical genetic matrix, 2015):
Where “and” joins values, the source holds several entries; their conditions need not be identical. Equal entries are not always repeated. In all, about 5,500 compounds went through this assay and about 2,000 (36%) were called active. About 18% were inconclusive and are not listed. Cut-off read from the data, not from the text of the source: active = normalized growth mostly below about 0.91 (no sharp cut-off); inconclusive = no clear call, values can overlap the other calls; inactive = mostly above about 0.92. The list shows a part of the results.

Assay: chemical genetic growth profiling, strain panel (AID 1159580);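 note: tested at 20 µM; growth read once vehicle control cultures reached saturation at 30 °C; 1 = growth at the plate median or of vehicle wells; lower values mean less growth of the strain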
Conditions: S. cerevisiae deletion strains, growth OD

Measured: normalized growth

CN(C)CC[C@H](c1ccc(Cl)cc1)c1ccccn1
inactive: locus YAL013W, strain DEP1, active compounds read low 0.997 | locus YAL021C, strain ccr4, active compounds read low 0.99 | locus YAL026C, strain drs2, active compounds read low 1.01 | locus YAL030W, strain snc1, active compounds read low 1 | locus YBL061C, strain skt5, active compounds read low 1.01 | locus YBR009C, strain hhf1, active compounds read low 1.01 | locus YBR021W, strain FUR4, active compounds read low 0.995 | locus YBR023C, strain chs3, active compounds read low 0.996 | locus YBR171W, strain sec66, active compounds read low 0.998 | locus YBR229C, strain ROT2, active compounds read low 1 | locus YBR231C, strain swc5, active compounds read low 0.989 | locus YBR279W, strain paf1, active compounds read low 1.01 | locus YCL011C, strain gbp2, active compounds read low 0.993 | locus YCL016C, strain dcc1, active compounds read low 1.02 | locus YCL029C, strain bik1, active compounds read low 1 | locus YCL061C, strain MRC1, active compounds read low 1 | locus YCL069W, strain vba3, active compounds read low 1 | locus YCR088W, strain abp1, active compounds read low 0.989 | locus YDL005C, strain med2, active compounds read low 0.992 | locus YDL035C, strain GPR1, active compounds read low 1.02 | locus YDL040C, strain nat1, active compounds read low 1.01 | locus YDL074C, strain BRE1, active compounds read low 1.01 | locus YDL101C, strain DUN1, active compounds read low 0.998 | locus YDL134C, strain PPH21, active compounds read low 0.996 | locus YDL185W, strain tfp1, active compounds read low 0.985 | locus YDL192W, strain arf1, active compounds read low 1 | locus YDR001C, strain nth1, active compounds read low 0.999 | locus YDR069C, strain doa4, active compounds read low 1.01 | locus YDR101C, strain arx1, active compounds read low 0.998 | locus YDR137W, strain rgp1, active compounds read low 1.03 | locus YDR150W, strain NUM1, active compounds read low 1.01 | locus YDR159W, strain sac3, active compounds read low 1 | locus YDR162C, strain NBP2, active compounds read low 1.01 | locus YDR195W, strain ref2 1.01 | locus YDR297W, strain sur2, active compounds read low 1.01 | locus YDR318W, strain mcm21, active compounds read low 0.985 | locus YDR334W, strain swr1, active compounds read low 1 | locus YDR335W, strain msn5, active compounds read low 1 | locus YDR388W, active compounds read low 0.991 | locus YDR392W, strain spt3, active compounds read low 1.01 | locus YDR502C, strain sam2, active compounds read low 1.01 | locus YEL003W, strain gim4, active compounds read low 1.01 | locus YEL037C, strain rad23, active compounds read low 0.992 | locus YEL061C, strain CIN8 (second series), active compounds read low 1 | locus YEL061C, strain CIN8, active compounds read low 1 | locus YER015W, strain faa2, active compounds read low 1.01 | locus YER016W, strain bim1, active compounds read low 0.99 | locus YER110C, active compounds read low 0.98 | locus YER111C, strain swi4, active compounds read low 0.994 | locus YER155C, strain BEM2 (second series), active compounds read low 1.01 | locus YER155C, strain BEM2, active compounds read low 1 | locus YER167W, strain BCK2, active compounds read low 1.01 | locus YFR010W, strain ubp6, active compounds read low 0.991 | locus YGL078C, strain dbp3, active compounds read low 1 | locus YGL086W, strain mad1, active compounds read low 1.01 | locus YGL167C, strain pmr1, active compounds read low 0.985 | locus YGL173C, strain kem1, active compounds read low 0.998 | locus YGL227W, strain vid30, active compounds read low 1.01 | locus YGL240W, strain doc1, active compounds read low 1.01 | locus YGL248W, strain PDE1, active compounds read low 0.997 | locus YGL253W, strain hxk2, active compounds read low 1.01 | locus YGR078C, strain PAC10, active compounds read low 1.01 | locus YGR135W, strain pre9, active compounds read low 1 | locus YGR229C, strain SMI1, active compounds read low 1.01 | locus YGR252W, strain gcn5, active compounds read low 0.959 | locus YHR013C, strain ard1, active compounds read low 1.01 | locus YHR027C, strain rpn1, active compounds read low 0.998 | locus YHR030C, strain SLT2, active compounds read low 1 and 0.993 | locus YHR079C, strain IRE1 (second series), active compounds read low 0.993 | locus YHR079C, strain IRE1, active compounds read low 1 | locus YHR094C, strain hxt1, active compounds read low 0.99 | locus YHR129C, strain ARP1, active compounds read low 0.999 | locus YHR142W, strain chs7, active compounds read low 1.02 | locus YHR200W, strain rpn10, active compounds read low 0.992 | locus YIL066C, strain RNR3, active compounds read low 1.01 | locus YIL073C, strain SPO22, active compounds read low 0.992 | locus YIL125W, strain kgd1, active compounds read low 0.999 | locus YIR030C, strain dcg1, active compounds read low 0.991 | locus YJL092W, strain hpr5, active compounds read low 1.01 | locus YJL095W, strain BCK1 (second series), active compounds read low 0.997 | locus YJL095W, strain BCK1, active compounds read low 1 | locus YJL115W, strain asf1, active compounds read low 1.01 | locus YJL129C, strain trk1, active compounds read low 1.01 | locus YJL134W, strain LCB3, active compounds read low 1.01 | locus YJL154C, strain vps35, active compounds read low 1.01 | locus YJL164C, strain tpk1, active compounds read low 0.992 | locus YJL166W, strain qcr8, active compounds read low 0.985 | locus YJL168C, strain set2, active compounds read low 0.993 | locus YJL187C, strain SWE1 (second series), active compounds read low 1.01 | locus YJL187C, strain SWE1, active compounds read low 1.01 | locus YJR043C, strain POL32, active compounds read low 0.984 | locus YJR066W, strain TOR1, active compounds read low 0.993
